The source of these data is PubChem BioAssay (NCATS).

The subject of assay [1] is CRL-7250. Description: Cytotoxic Profiling of Annotated Libraries Using Quantitative High-Throughput Screening (AID 1296008). Also: nearly all actives have a fitted effect of over 60% in size. Also: potency is read from the fitted curve at half-maximal effect. As to max response: % is scaled to controls: 0 for no effect and ±100 for the full control effect. As to conditions: Five cell lines viability, CellTiter-Glo ATP luminescence, 48-72 h; max response: active compounds read low. The gist of the method:
(§1)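 Cells exposed to compounds for 48 or 72 hr at 37 degrees Celsius. Viability read as ATP-coupled luminescence with CellTiter-Glo after 10 min at room temperature.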

For assay [2], the system named is HEK293. The description is as above. The conditions noted are these: Five cell lines viability, CellTiter-Glo ATP luminescence, 48-72 h; max response: active compounds read low. An outline of the steps: as §1
Assay [3] deals with HaCat. Described as above. The conditions noted are these: Five cell lines viability, CellTiter-Glo ATP luminescence, 48-72 h; max response: active compounds read low. An outline of the steps:
as §1

Assay [4] concerns KB-3-1. Described as above. As to conditions: Five cell lines viability, CellTiter-Glo ATP luminescence, 48-72 h; max response: active compounds read low. The gist of the method: as §1
(In general: Cellular ATP, detected with luciferase, serves as a proxy for viable cell number.)

Assay [5] relates to NIH3T3. The description is as above. As to conditions: Five cell lines viability, CellTiter-Glo ATP luminescence, 48-72 h; max response: active compounds read low. The gist of the method: as §1
Assay [6] relates to HACAT. Briefly: qHTS assay to identify novel small-molecules to repurpose for Merkel cell carcinoma treatment (AID 1296009). Also: nearly all actives have a fitted effect of over 60% in size. As to conditions: MCC and control cell lines, CellTiter-Glo viability, 72 h; at 44.8 µM (top of the series) unless noted. The gist of the method: (§2)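 Cells were incubated with compound for 72 hr at 37 degree celsius before CellTiter-Glo addition. Luminescence was normalized with no-cell wells as full cytotoxicity and DMSO as baseline.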
On the technique in general: qHTS replaces the single test concentration by a dilution series.

Assay [7] has as its system C33A. Description: Primary qHTS to identify gynecologic anti-cancer compounds using libraries of approved drugs and bioactive compounds (AID 1345084). Also: nearly all actives have a fitted effect of over 55% in size. Also: potency is read from the fitted curve at half-maximal effect. As to activity change, negative = cytotoxicity: % is scaled to controls: 0 for no effect and ±100 for the full control effect. The conditions noted are these: Gynecologic cancer cell panel viability, ATPlite luminescence, 48 h; series mostly up to 57.5 µM. An outline of the steps:
(§3)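 Luminescence from the ATPlite ATP-monitoring reagent indicates viable cell number; lower signal means cytotoxicity. Cells received compound 16 h after seeding and were exposed for 48 h across five concentrations.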

For assay [8], the system named is CASKI. Described as above. As to conditions: Gynecologic cancer cell panel viability, ATPlite luminescence, 48 h; series mostly up to 57.5 µM. An outline of the steps:
as §3

Assay [9] concerns Es-2. The assay is described as above. As to conditions: Gynecologic cancer cell panel viability, ATPlite luminescence, 48 h; series mostly up to 57.5 µM. The gist of the method: as §3
In assay [10] the test system is HeLa. The assay is described as above. The conditions noted are these: Gynecologic cancer cell panel viability, ATPlite luminescence, 48 h; series mostly up to 57.5 µM. An outline of the steps: as §3
For assay [11], the system named is Hek293T. Described as above. As to conditions: Gynecologic cancer cell panel viability, ATPlite luminescence, 48 h, control line for the selectivity index; series mostly up to 57.5 µM. An outline of the steps: as §3
Assay [12] relates to JEG-3. The description is as above. As to conditions: Gynecologic cancer cell panel viability, ATPlite luminescence, 48 h; series mostly up to 57.5 µM. An outline of the steps:
as §3

The test system of assay [13] is OV90. Described as above. As to conditions: Gynecologic cancer cell panel viability, ATPlite luminescence, 48 h; series mostly up to 57.5 µM. An outline of the steps: as §3
Assay [14] has as its system HEK293T. Briefly: qHTS assay to identify novel small-molecules to repurpose for Merkel cell carcinoma treatment (AID 1296009). Also: nearly all actives have a fitted effect of over 60% in size. As to conditions: MCC and control cell lines, CellTiter-Glo viability, 72 h; at 44.8 µM (top of the series) unless noted. An outline of the steps:
as §2

In assay [15] the test system is CAOV3. Description: Primary qHTS to identify gynecologic anti-cancer compounds using libraries of approved drugs and bioactive compounds (AID 1345084). Also: nearly all actives have a fitted effect of over 55% in size. Also: potency is read from the fitted curve at half-maximal effect. As to activity change, negative = cytotoxicity: % is scaled to controls: 0 for no effect and ±100 for the full control effect. The conditions noted are these: Gynecologic cancer cell panel viability, ATPlite luminescence, 48 h; series mostly up to 57.5 µM. An outline of the steps:
as §3

Assay [16] deals with NIH3T3. Briefly: qHTS assay to identify novel small-molecules to repurpose for Merkel cell carcinoma treatment (AID 1296009). Also: nearly all actives have a fitted effect of over 60% in size. As to conditions: MCC and control cell lines, CellTiter-Glo viability, 72 h; at 44.8 µM (top of the series) unless noted. An outline of the steps: as §2

Records with an inconclusive call do not appear. A number with no mark means an inactive call. Active and inactive are the calls of the source. Calls follow the shape of the dose curve; as a rule, active = well fitted curve in the direction sought with a large enough effect; inconclusive = small, poorly fitted or top-dose-only effect, or another doubt; inactive = no such curve, though single readings can be large; an effect the other way counts as inactive or inconclusive.

`C=C(C)[C@@H]1CC[C@]2(C(=O)O)CC[C@]3(C)[C@H](CCC4[C@@]5(C)CCC(=O)C(C)(C)C5C(O)C[C@]43C)C12` (stereo not given in full): the max response in assay [1] was -6.3%; in assay [4], -20.6%; in [5] it was -1.28%. Further, the Potency in assay [2] was 4.47 µM (active). Further, the result in [3] and in [8] was inactive. Besides, the outcome in [6] is “inactive [at 17.4 µM]”. The Potency entry in assay [7], in [9], in assay [10], in [11], in assay [12] and in assay [13] was “inactive” throughout.
For the compound `C[C@]12CC/C(=N\OCC(=O)O)C=C1CC[C@@H]1[C@@H]2[C@@H](O)C[C@@]2(C)[C@H]1CC[C@]2(O)C(=O)CO`, the max response in assay [1] is -6.4%; in assay [3] it was 2.89%; in [5], -9.49%. Further, the compound was classed as inactive in [2], in assay [4], in assay [14] and in assay [8]. The Potency entry in [7], in assay [15], in [9], in assay [10], in assay [11] and in [12] was “inactive” throughout. Further, the Potency entry in assay [13] was “inactive”.
For the compound `CC(CNS(=O)(=O)C(C)C)c1ccc(-c2ccc(C#N)cc2)cc1` (stereo not given), the Potency was 5.8 µM (active) in assay [1], 7.31 µM (active) in [2] and 10 µM (active) in assay [13]. Moreover, the compound was classed as inactive in assay [3] and in assay [6]. The max response in [4] is -27.5%; in assay [5], -14.2%. Besides, the Potency result in assay [15] and in assay [10] was “inactive” in each case.
For `C/C=C(\C)C1C(C)=CC2CCC(OS(=O)(=O)O)C(C)C2C1/C=C/C=C/C(=O)O` (stereo not given), the outcome in assay [1], in assay [2] and in assay [8] was inactive. Further, the max response in assay [3] is -12.6%; in assay [4], 7.13%; in [5], -0.702%. In addition, in assay [14], the outcome was “inactive [at 17.4 µM]”. The Potency entry in [7], in assay [15], in assay [9], in [10], in assay [11] and in assay [12] was “inactive” throughout. Moreover, the Potency result in [13] is “inactive”.
In the case of `CC(C)C1(O)NC(=O)C(CC2(O)c3ccccc3N3C(=O)C(C)(C)NC32)n2c1nc1ccccc1c2=O` (stereo not given), the outcome in assay [1], in assay [2], in assay [4] and in assay [8] was inactive. Further, the figures for the max response in assay [3] and in assay [5] were -2.62% and -5.54%, respectively. In addition, the outcome in assay [14] was “inactive [at 17.4 µM]”. For the same compound, the Potency entry in assay [7], in [15], in [9], in assay [10], in [11] and in assay [12] was “inactive” throughout. For the same compound, in assay [13], the Potency entry is “inactive”.
As to `COc1ccc(-c2ccn(CC[C@](C)(C(=O)NO)S(C)(=O)=O)c(=O)c2)c(F)c1`, the max response in [1] is 2.02%; in assay [2], -10.7%; in assay [5] it was 3.1%. The compound was classed as inactive in assay [3], in assay [4] and in assay [6]. In addition, the Potency in [15] was 22.4 µM (active); in assay [9] it was 14.1 µM (active); in [12], 20 µM (active); in assay [13], 15.8 µM (active).
Regarding `CC1=C2CC3C(CCC3(C)O)C(C)(O)CC2OC1=O` (stereo not given), the max response in assay [1] is -2.15%; in assay [3], 3.12%; in [4], 6.46%; in assay [5], -16.4%. In addition, the compound was called inactive in [2], in assay [14] and in [8]. Also, the Potency entry in [7], in assay [15], in [9], in [10], in [11] and in [12] was “inactive” each time.
As to `CC(C)=CCC/C(C)=C/CO[C@@H]1O[C@H](CO[C@@H]2OC[C@](O)(CO)[C@H]2O)[C@@H](O)[C@H](O)[C@H]1O`, the values for the max response in assay [1] and in assay [2] were 2.57% and -12.6%, respectively. In addition, the outcome in assay [3], in [4], in assay [5] and in [8] was inactive. Moreover, the outcome in assay [6] is “inactive [at 17.4 µM]”. The Potency result in assay [7], in assay [9], in [10], in assay [11], in assay [12] and in assay [13] was “inactive” each time.
For the compound `C[C@@H]1CC[C@]2(C(=O)O)CC[C@]3(C)C(=CCC4[C@@]5(C)C[C@@H](O)[C@@H](O)C(C)(C)C5CC[C@]43C)C2[C@]1(C)O` (stereo not given in full), the max response in assay [1] was -1.23%; in assay [3], -10.3%; in assay [4], 9.05%; in [5], -8.5%. Further, the result in assay [2] and in assay [8] was inactive. In assay [14], the outcome was “inactive [at 17.4 µM]”. Also, the Potency entry in assay [7], in assay [15], in assay [9], in assay [10], in [11] and in assay [12] was “inactive” throughout. The Potency entry in [13] was “inactive”.
As to `C=C1CC[C@@]2(OC1)O[C@H]1CC3C4CC=C5C[C@@H](O[C@@H]6O[C@@H](C)[C@H](O)[C@@H](O)[C@H]6O)C[C@@H](O[C@@H]6O[C@H](C)[C@H](O)[C@H](O)[C@H]6O[C@@H]6O[C@@H](C)[C@H](O)[C@@H](O)[C@H]6O)[C@]5(C)C4CC[C@]3(C)[C@H]1[C@@H]2C` (stereo not given in full), the call in assay [1] and in assay [5] was inactive. Besides, the max response in [2] was 1.18%; in [3], -14.8%; in [4], 5.01%. In [16], the outcome is “inactive [at 9.27 µM]”. Besides, the activity change, negative = cytotoxicity was 1.56% [at 11.6 µM] in [7]; 10.5% [at 11.6 µM] in assay [15]; -15.2% [at 11.6 µM] in assay [8]; 20.8% [at 11.6 µM] in assay [9]; 18.7% [at 11.6 µM] in [10]; 5.62% [at 11.6 µM] in assay [11]. For the same compound, the activity change, negative = cytotoxicity in [12] is -4.67% [at 11.6 µM]; in [13] it was -12.6% [at 11.6 µM].
In the case of `CC(C)[C@@H](C(=O)O)N1Cc2c(cc(O)c3c2O[C@]2(C3)[C@H](C)CCC3C(C)(C)[C@H](O)[C@H](O)C[C@@]32C)C1=O` (stereo not given in full), the max response in assay [1] was 2.63%; in assay [2] it was -15%; in assay [3] it was 2.56%; in [4], 3.13%. Further, the outcome in [5] and in assay [8] was inactive. Moreover, the outcome in assay [16] was “inactive [at 17.4 µM]”. For the same compound, the Potency result in assay [7], in assay [15], in assay [9], in assay [10], in [11] and in assay [12] was “inactive” throughout. Further, in [13], the Potency result was “inactive”.
`C/C=C/C=C/C=C/C(=O)O[C@@H]1[C@@H](OC)C2=C(C(=O)N(C(CCC(=O)O)C(=O)O)C2)[C@@]2(C)CCCC(C)(C)[C@H]12` (stereo not given in full): the max response in [1] was -4.83%; in assay [3] it was -8.01%; in [4], 0.124%; in [5] it was -12.6%. For the same compound, the call in assay [2] and in assay [8] was inactive. Moreover, in assay [14], the outcome was “inactive [at 17.4 µM]”. Moreover, the Potency entry in assay [7], in [15], in [9], in assay [10], in assay [11] and in [12] was “inactive” throughout. Moreover, in assay [13], the Potency result is “inactive”.
Consider `CN(C)CC(c1ccc(O)cc1)C1(O)CCCCC1` (stereo not given), for which the max response in assay [1] was 2.79%; in assay [2], 2.78%; in assay [3], -0.565%. Moreover, the result in assay [4], in [5], in [16] and in [8] was inactive. The Potency entry in assay [7], in assay [15], in assay [9], in [10], in assay [11] and in assay [12] was “inactive” throughout. Besides, the Potency result in [13] is “inactive”.
